Results as given in PubChem BioAssay (NCI).
Values joined by “and” are separate entries in the source; they are usually repeats but may differ in a detail not shown here. Equal values may be shown once. Compounds without any hit were thinned out: in the full panel of roughly 83,000, 20% have a hit.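 Testing used 96-well plates and a 48-hour single-concentration exposure. Example: -40 means 40% of the starting cells died.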 Values without a mark were called inactive. Active and inactive are the calls of the source. Rule for the calls: active = growth percent below 10; inactive = the rest.

system: HL-60(TB) leukemia; assay: NCI-60 one-dose screen, 48 h (100 = growth as untreated, 0 = no growth, -100 = all killed); conditions: 10 µM unless noted

Row | SMILES | growth
1 | CC(C)C(C)(C)C(=O)C(C)(C)C(C)(C)C | 135%
2 | O=C(/C=C/C=C/c1ccccc1)c1ccco1 | -38.2% (active)
3 | CC(Oc1ccc(C(=O)NS(=O)(=O)C(C)(C)C)cc1C(F)(F)F)c1ccc(Oc2ccccc2)cn1 (stereo not given) | 72.2%
4 | CC(C(=O)O)n1cc(C#N)c(=O)[nH]c1=O (stereo not given) | 104% and 90.4%
5 | Cc1ccc2c3c(c(=O)[nH]c2c1)C1(C(C#N)=C(N)O3)c2cc(Br)ccc2-c2ccc(Br)cc21 | 83.7%
6 | COc1ccccc1S(=O)Nc1ccccc1 (stereo not given) | 91.5%
7 | COc1ccc(C(c2cc(OC)c(OC)c(OC)c2)N2CCN(c3ccccc3)CC2)cc1 (stereo not given) | 67.1%
8 | COc1ccc(-c2nc(NC(=O)CS(=O)(=O)c3ccc(F)cc3)sc2C)cc1 | 51.6%
9 | Cc1cc(O)c2c(c1)C(=O)c1cc(O)cc(O)c1C2=O | 121% and 83.6%
10 | C=C(C)[C@@H]1CC[C@]2(CO)CC[C@]3(C)[C@H](CC[C@@H]4[C@@]5(C)C=C(C#N)C(=O)C(C)(C)[C@@H]5CC[C@]43C)[C@@H]12 | -26.1% (active)
11 | [2H]C1([2H])[C@H](C)O[C@H](C)C([2H])([2H])N1c1ccc(NC(=O)c2cccc(-c3ccc(OC(F)(F)F)cc3)c2C)cn1 | 56.3%
12 | CC(C)Sc1nc(NN)c(C#N)c(-c2ccccc2)n1 | 98.8%
13 | CC(C)(O)C#CC#CC(C)(C)O | 104%
14 | CC(=O)Oc1c(C)c(C)c2c(c1C)CCC(C)(CC(=O)OCCCCCCCCCCC[P+](c1ccccc1)(c1ccccc1)c1ccccc1)O2 (stereo not given) | -34.8% (active)
15 | Cc1cc(C)c(N)c(Br)c1 | 97.9% and 69%
16 | CC(=O)Oc1cc(C(C)C)c(OCCN(C)C)cc1C | 131%
17 | O=C(Nc1cccc(-n2ccc3c(NC(=O)c4ccccc4)nccc32)c1)c1cccc(C(F)(F)F)c1 | 0.531% (active)
18 | CCN(CC)CC(=O)Nc1c(C)cc(C(=O)NN)cc1C | 65.2%
19 | O=C(CI)NC1Oc2ccccc2-c2oc(=O)c(-c3ccccc3)cc21 (stereo not given) | -39.3% (active)
20 | CN(C)c1ccc(C(Cc2ccc3ccccc3n2)Cc2ccc3ccccc3n2)cc1 | 16% and 73.5%

Row | SMILES | growth
21 | Cc1cc(N=Nc2ccc(-c3ccc(N=Nc4ccc(O)c(C(=O)O)c4)cc3)cc2)c(N)c(N=Nc2ccc(C(=O)O)cc2)c1N | 81%
22 | O=C(CCc1nnc(CN(c2ccccc2)c2ccccc2)o1)c1nc2ccccc2[nH]1 | 84.1%
23 | COc1ccccc1NC(=O)OCC#CCOC(=O)Nc1ccccc1OC | 85.4% and 64.8%
24 | CCCCCCCCCCCCCCCCCC1=NCCN1CCO | 36.3%
25 | Brc1ccc2c(c1)CN(C1CCCCC1)CO2 | 106%
26 | COC(=O)c1cc(C(=O)OC)cc([N+](=O)[O-])c1 | 85.8%
27 | CCOc1ccc(S(=O)(=O)c2ccc(C)cc2)c2c1no[n+]2[O-] | 85.7%
28 | C1CCC([PH+](C2CCCCC2)C2CCCCC2[PH+](C2CCCCC2)C2CCCCC2)CC1.[Au].[CH-]1CCCCC1C1CCCC[N-]1 (stereo not given) | -29.9% (active)
29 | O=C1c2cccc3cccc(c23)C(=O)N1CC#Cc1ccc2c3c(cccc13)C(=O)N(CCO)C2=O | 112%
30 | COc1ccc(-c2noc(N)c2-c2cc(OC)c3c(c2)OCO3)cc1 | -29.4% (active)
31 | Cc1nn(-c2cc(=O)[nH]c3ccc(Cl)cc23)c(N)c1C#N | 100%
32 | OCC1OC(n2cnc3c(=S)nc[nH]c32)C(O)C1O (stereo not given) | 120% and 50.9%
33 | O=[N+]([O-])c1ccc2c(c1)Cc1cc(F)ccc1-2 | 114%
34 | Cc1ccc(/C=C/c2c(C(=O)/C=C/c3ccc(C(F)(F)F)cc3)c(C)nc3ccccc23)cc1 | -41.3% (active)
35 | O=C(Nc1cccc(-n2cc(-c3ccncc3)c(-c3ccc(Cl)c(O)c3)n2)c1)Nc1ccc(Cl)c(Cl)c1 | -6.98% (active)
36 | O=c1oc2cc(OS(=O)(=O)c3ccccc3)c(Cl)cc2c2c1CCCCCC2 | 87.6%
37 | Fc1ccc(Nc2nc3nonc3nc2Nc2ccc(F)cc2)cc1 | -17.6% (active)
38 | CC(=O)c1ccc(N2C(=O)c3ccc(Oc4ccccc4)cc3C2=O)cc1 | 105%
39 | COc1ccc(-c2nc(-c3ccccn3)c(-c3ccccn3)n2CC(C)C)cc1OC1CCCC1 | -43.5% (active)
40 | CC(=O)Nc1nc(C)c(C(=O)NN)s1 | 117%
